High-throughput results: PubChem BioAssay, several laboratories
TROY NFkB inh = TROY signaling inhibition; Q293 LMP1-TROYcd NF-kB luciferase reporter, 4 h; inhibition, % at 10 µM; 0.98% of 360,000 active; AID 1347056;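 active means compounds whose plate-normalised and pattern-corrected inhibition of the luciferase reporter signal at the single screening dose is 50% or more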
HSP90 refold inh = inhibitors of HSP90 luciferase refolding in rabbit reticulocyte lysate; 0.91% of 290,000 active; luciferase refolding luminescence, 3 h; AID 1789; inhibition, % at 5.6 µM;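 active means inhibition above the screen-wide mean plus 3 SD, computed separately per campaign, cut at about 16% in these data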;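 further: inhibitors lower the luminescence because luciferase stays unfolded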
TRAIL sens C8 = caspase-8 TRAIL sensitization; NB7+C8 cells + TRAIL, ATPlite viability luminescence; inhibition (viability loss, TRAIL sensitization), % at 10 µM; 1% of 360,000 active;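 active means compounds causing at least 50% loss of cell viability in the single-dose screen, relative to plate controls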
PPC-1+TRAIL kill = PPC-1 cancer cell killing with TRAIL present | PPC-1 cells + TRAIL, ATPLite viability luminescence | cell killing (% activity), % at 4 µM or 5 µM | 0.41% of 220,000 active | AID 1443;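 active means cell killing above 50% in the first pass at 4 µM, then a duplicate retest at 5 µM averaging 50% or more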
TWEAK-Fn14 inh = inhibitors of TWEAK-Fn14 interaction signaling; inhibition, % at 10 µM; TWEAK-stimulated Fn14 reporter cells, luciferase luminescence, 8 h; AID 1159606; 2% of 360,000 active; in the data active means inhibition above about 50%
Platelet DG rel = modulates dense granule release in human platelets. human platelet-rich plasma, SFLLRN dense granule ATP release, luminescence. inhibition, %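 (compounds screened at 7.5 µM in platelet-rich plasma)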. 0.22% of 300,000 active. AID 1663;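 active means mean replicate score, as percent of positive control, at or above 50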
A number is an active result; i = inactive; nt = not tested or not shown. Hits are enriched below; roughly 3.5% of the tested compounds scored in any of these assays.

SMILES | TROY NFkB inh | HSP90 refold inh | TRAIL sens C8 | PPC-1+TRAIL kill | TWEAK-Fn14 inh | Platelet DG rel
COc1ccc(C(c2nnnn2C(C)(C)C)N2CCC3(CC2)C(=O)NCN3c2ccccc2)cc1 (stereo not given) | i | nt | i | nt | i | nt
Cc1cccc(C)c1-n1nnnc1C(c1cc2ccccc2o1)N1CCC(n2c(=O)[nH]c3ccccc32)CC1 (stereo not given) | 76.6 | nt | i | nt | 101.8 | nt
O=c1[nH]c2ccccc2n1C1CCN(C(c2cccc3ccccc23)c2nnnn2Cc2ccccc2)CC1 (stereo not given) | i | nt | i | nt | 53.5 | nt
O=c1[nH]c2ccccc2n1C1CCN(C(CCc2ccccc2)c2nnnn2C2CCCC2)CC1 (stereo not given) | 53.1 | nt | i | nt | 50.7 | nt
CCCC(C)C1(CC)C(=O)NC(=Nc2ccc(OC)cc2)NC1=O (stereo not given) | i | i | i | i | i | i
COC(=O)C1=C(C(=O)OC)C2OC1c1cc3ccccc3cc12 | i | nt | i | nt | i | nt
Cc1ccc(C(C)C)c(OCC(=O)N2CCN(Cc3nc4cc([N+](=O)[O-])ccc4n3C)CC2)c1 | i | i | i | i | i | i
Cc1ccc2c(c1)C1C[N+](C)(CC(=O)c3ccc(Cl)cc3Cl)CCC1N2C(=O)c1ccc(F)cc1 (stereo not given) | i | nt | i | nt | i | nt
CCOC(=O)[C@]12Cc3ccccc3[C@H]1N(CCC(=O)OC)C(=O)c1cc(OC)ccc12 | i | nt | i | nt | i | nt
O=c1[nH]c2ccccc2n1C1CCN(C(c2cccs2)c2nnnn2-c2ccc3c(c2)OCCO3)CC1 (stereo not given) | i | nt | i | nt | i | nt
Cc1cc(C(=O)CS(=O)(=O)c2ccccc2)cc(C)c1OC(=O)N(C)C | 59.7 | i | i | i | i | i
CC(Cc1ccc(O)cc1)NCC(O)c1ccc(O)c(O)c1 (stereo not given) | i | nt | i | nt | i | nt
C[C@H]1CCC/C=C/[C@@H]2C[C@H](O)C[C@H]2[C@@H](O)/C=C/C(=O)O1 | i | nt | i | nt | 61.3 | nt
CCOC(=O)[C@]12Cc3cc(Cl)ccc3[C@H]1N(CC(=O)OC)C(=O)c1ccccc12 | i | nt | 58.1 | nt | 79.8 | nt
CN1CCN(Cc2ccc3ccccc3c2)CC1 | i | i | i | nt | i | i
CCOC(=O)[C@]12Cc3cc(Cl)ccc3[C@H]1N(C(C)C)C(=O)c1ccccc12 | i | nt | 71.5 | nt | 78.3 | nt
O=c1c2ccccc2nc(/C=C/c2ccccc2)n1-c1ccc(O)cc1 | i | i | i | nt | i | i
C=CCOC(=O)N1Cc2ccccc2-n2nncc2C1 | i | nt | i | nt | i | nt
CCOC(=O)[C@]12Cc3cc(Cl)ccc3[C@H]1N(C)C(=O)c1ccccc12 | i | nt | i | nt | i | nt
CCOC(=O)[C@]12Cc3cc(OC)ccc3[C@H]1N(C1CCCCC1)C(=O)c1ccccc12 | i | nt | 84.9 | nt | 65.8 | nt
CSCCC(c1nnnn1-c1ccc2c(c1)OCCO2)N1CCC(n2c(=O)[nH]c3ccccc32)CC1 (stereo not given) | i | nt | i | nt | i | nt
O=[N+]([O-])c1ccc(C[n+]2c(-c3ccccc3)cc(-c3ccccc3)cc2-c2ccccc2)cc1 | i | nt | i | nt | i | i
Cc1cccc(C)c1-n1nnnc1C(c1ccccc1)N1CCC2(CC1)C(=O)NCN2c1ccccc1 (stereo not given) | i | nt | i | nt | i | nt
O=C1NC(=O)C2(Cc3cc([N+](=O)[O-])ccc3N3CCN(C(=O)c4ccccc4)CC32)C(=O)N1 (stereo not given) | i | i | i | nt | i | i
CN1CCN(Cc2cn(C)c3ccccc23)CC1CCO (stereo not given) | i | i | i | nt | i | i
SMILES | TROY NFkB inh | HSP90 refold inh | TRAIL sens C8 | PPC-1+TRAIL kill | TWEAK-Fn14 inh | Platelet DG rel
COc1ccc(-n2nnnc2C(c2cccc3ccccc23)N2CCC3(CC2)C(=O)NCN3c2ccccc2)cc1 (stereo not given) | i | nt | i | nt | 52.7 | nt
CC(C)(O)/C=C/C(=O)[C@](C)(O)C1[C@H](O)C[C@@]2(C)C3CC=C4C(C[C@H](O)[C@@H](O)C4(C)C)[C@]3(C)C(=O)C[C@]12C (stereo not given in full) | 55.6 | nt | i | nt | i | nt
CCOC(=O)[C@]12Cc3cc(Cl)ccc3[C@H]1N(C1CCCCC1)C(=O)c1ccccc12 | 57.0 | nt | 95.5 | nt | 89.8 | nt
CCOC(=O)[C@]12Cc3ccc4ccccc4c3[C@H]1N(Cc1ccccc1)C(=O)c1ccccc12 | i | nt | i | nt | i | nt
Cc1cccc(-n2c(/C=C/c3ccc([N+](=O)[O-])o3)nc3ccccc3c2=O)c1 | i | i | i | i | 94.6 | i
O=[N+]([O-])c1ccc(CNCCc2ccccc2)cc1 | i | i | i | nt | 98.1 | i
